About 7,900 targets were measured; listed, in parts, are those with a hit and a random draw of the rest. About 0.6% of all pairs of compound and target were hits.
Compound: c1cc(OCCN2CCCCC2)cc(-c2n[nH]c3ccc(-c4nnc[nH]4)cc23)c1
Test: log2 fold change, soluble protein after heating vs DMSO (PISA); higher = thermal stabilisation; K562 cells, 10 uM, 30 min; active = over 0.2 and 3.5 SD of the protein, either way, in both replicates (recomputed)
Outline: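 K562 cells at 2×10^6 cells/mL were exposed to 10 μM compound for 30 min, then aliquots were heated for 3 min across 48°C-58°C, pooled, and extracted in PBS containing 0.5% NP-40 at 4°C. The supernatant after 21,000xg for 90 min was taken as soluble protein and measured by TMTpro 16plex LC-MS/MS with channel sums equalised. Thermal stability is reported relative to control samples, with values from duplicates. Fold changes are given on a log2 scale.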

Sequence of UniProt Q641Q2 (Q641Q2 whole entry, looked up): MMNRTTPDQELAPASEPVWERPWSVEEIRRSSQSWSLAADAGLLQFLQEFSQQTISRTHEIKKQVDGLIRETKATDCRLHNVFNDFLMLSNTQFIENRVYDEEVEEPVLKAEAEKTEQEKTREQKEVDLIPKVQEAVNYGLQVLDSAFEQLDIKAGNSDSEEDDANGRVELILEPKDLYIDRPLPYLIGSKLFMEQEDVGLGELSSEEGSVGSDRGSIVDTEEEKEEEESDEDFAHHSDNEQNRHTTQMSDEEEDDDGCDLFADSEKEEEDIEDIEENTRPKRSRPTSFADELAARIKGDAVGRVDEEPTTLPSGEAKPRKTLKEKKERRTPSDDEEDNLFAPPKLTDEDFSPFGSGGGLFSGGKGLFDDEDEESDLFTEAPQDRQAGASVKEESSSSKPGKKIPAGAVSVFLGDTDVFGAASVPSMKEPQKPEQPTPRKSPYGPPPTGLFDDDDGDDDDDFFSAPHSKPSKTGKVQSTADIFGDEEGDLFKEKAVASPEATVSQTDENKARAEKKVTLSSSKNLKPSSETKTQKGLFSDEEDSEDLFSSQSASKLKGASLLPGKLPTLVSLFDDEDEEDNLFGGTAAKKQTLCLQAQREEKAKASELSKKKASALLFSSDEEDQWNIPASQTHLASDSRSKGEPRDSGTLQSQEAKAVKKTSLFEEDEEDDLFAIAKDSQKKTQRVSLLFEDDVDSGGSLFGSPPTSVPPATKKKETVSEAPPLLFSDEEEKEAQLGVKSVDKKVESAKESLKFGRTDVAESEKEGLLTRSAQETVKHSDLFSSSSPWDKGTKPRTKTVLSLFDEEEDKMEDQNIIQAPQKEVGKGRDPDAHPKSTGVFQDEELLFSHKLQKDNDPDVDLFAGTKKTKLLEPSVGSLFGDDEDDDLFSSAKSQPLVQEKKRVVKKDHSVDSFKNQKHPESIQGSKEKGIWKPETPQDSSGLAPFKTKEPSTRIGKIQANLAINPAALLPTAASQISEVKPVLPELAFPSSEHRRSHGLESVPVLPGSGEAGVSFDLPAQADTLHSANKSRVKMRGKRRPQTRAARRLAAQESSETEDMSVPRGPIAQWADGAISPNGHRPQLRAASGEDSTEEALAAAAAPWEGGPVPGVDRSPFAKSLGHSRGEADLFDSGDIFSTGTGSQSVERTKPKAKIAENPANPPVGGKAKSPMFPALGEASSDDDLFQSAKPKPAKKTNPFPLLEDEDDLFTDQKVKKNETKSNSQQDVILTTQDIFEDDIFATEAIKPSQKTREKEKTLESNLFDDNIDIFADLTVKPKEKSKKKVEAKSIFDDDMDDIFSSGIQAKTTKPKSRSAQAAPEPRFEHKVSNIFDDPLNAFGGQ
Sequence of UniProt Q9NVA4 (Q9NVA4 whole entry, looked up): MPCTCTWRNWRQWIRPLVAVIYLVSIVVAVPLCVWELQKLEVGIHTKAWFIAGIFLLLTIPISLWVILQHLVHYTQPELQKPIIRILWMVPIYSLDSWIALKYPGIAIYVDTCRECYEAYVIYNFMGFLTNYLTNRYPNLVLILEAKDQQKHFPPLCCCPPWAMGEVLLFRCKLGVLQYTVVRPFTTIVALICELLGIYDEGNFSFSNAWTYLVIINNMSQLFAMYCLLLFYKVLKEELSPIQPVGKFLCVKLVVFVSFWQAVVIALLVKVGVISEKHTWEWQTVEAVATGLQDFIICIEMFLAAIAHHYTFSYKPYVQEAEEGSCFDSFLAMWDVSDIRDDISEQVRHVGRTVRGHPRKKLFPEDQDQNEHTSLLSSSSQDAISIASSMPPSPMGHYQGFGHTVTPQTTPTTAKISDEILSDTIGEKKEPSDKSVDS
Sequence of UniProt P36406 (P36406 whole entry, looked up): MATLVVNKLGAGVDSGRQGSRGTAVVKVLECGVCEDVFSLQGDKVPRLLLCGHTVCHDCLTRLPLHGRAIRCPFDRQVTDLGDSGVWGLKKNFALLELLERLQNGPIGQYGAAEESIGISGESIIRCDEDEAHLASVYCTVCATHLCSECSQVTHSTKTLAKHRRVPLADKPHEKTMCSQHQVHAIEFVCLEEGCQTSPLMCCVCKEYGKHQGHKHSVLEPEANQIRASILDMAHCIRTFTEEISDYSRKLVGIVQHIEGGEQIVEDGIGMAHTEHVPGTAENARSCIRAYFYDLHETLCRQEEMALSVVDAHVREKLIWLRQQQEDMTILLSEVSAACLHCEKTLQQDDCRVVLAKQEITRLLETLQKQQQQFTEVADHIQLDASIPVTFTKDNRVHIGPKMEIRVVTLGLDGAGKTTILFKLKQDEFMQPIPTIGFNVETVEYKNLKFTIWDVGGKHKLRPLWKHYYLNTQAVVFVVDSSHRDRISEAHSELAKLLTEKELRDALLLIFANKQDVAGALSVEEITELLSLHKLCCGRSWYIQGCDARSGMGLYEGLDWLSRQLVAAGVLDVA
Sequence of UniProt Q9NUM4 (Q9NUM4 whole entry, looked up): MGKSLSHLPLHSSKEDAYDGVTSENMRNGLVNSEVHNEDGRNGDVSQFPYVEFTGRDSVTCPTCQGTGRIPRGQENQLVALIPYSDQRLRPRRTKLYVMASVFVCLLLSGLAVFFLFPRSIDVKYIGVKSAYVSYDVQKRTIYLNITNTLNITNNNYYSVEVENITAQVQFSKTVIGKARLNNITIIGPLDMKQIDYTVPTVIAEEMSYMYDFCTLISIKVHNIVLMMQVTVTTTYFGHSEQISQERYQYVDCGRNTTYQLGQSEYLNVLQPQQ
Sequence of UniProt Q9NQ34 (Q9NQ34 whole entry, looked up): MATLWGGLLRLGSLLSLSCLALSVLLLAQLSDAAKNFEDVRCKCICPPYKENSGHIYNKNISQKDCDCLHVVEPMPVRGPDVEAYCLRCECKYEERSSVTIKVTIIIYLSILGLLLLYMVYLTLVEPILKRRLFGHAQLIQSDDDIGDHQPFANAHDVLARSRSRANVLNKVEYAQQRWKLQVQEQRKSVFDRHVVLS
Sequence of UniProt Q86SZ2 (Q86SZ2 whole entry, looked up): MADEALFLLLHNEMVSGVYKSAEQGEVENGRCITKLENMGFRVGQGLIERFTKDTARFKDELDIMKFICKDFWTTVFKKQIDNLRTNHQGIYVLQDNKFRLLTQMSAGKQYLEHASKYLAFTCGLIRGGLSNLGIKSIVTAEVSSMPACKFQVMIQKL
Sequence of UniProt Q96HV5 (Q96HV5 whole entry, looked up): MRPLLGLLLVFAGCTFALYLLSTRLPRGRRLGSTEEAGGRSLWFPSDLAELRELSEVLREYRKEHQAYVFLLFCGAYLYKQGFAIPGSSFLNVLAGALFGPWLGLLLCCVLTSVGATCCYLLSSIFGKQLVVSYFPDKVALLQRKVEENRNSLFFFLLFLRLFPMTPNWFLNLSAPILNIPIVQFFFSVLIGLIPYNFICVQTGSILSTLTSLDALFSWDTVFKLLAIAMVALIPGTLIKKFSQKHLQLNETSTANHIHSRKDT
Sequence of UniProt Q9BQB6 (Q9BQB6 whole entry, looked up): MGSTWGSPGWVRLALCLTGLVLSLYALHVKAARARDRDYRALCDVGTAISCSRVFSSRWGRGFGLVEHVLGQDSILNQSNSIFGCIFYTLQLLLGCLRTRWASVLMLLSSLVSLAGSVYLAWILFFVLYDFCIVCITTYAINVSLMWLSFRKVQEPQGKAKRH
Sequence of UniProt Q96LJ8 (Q96LJ8 whole entry, looked up): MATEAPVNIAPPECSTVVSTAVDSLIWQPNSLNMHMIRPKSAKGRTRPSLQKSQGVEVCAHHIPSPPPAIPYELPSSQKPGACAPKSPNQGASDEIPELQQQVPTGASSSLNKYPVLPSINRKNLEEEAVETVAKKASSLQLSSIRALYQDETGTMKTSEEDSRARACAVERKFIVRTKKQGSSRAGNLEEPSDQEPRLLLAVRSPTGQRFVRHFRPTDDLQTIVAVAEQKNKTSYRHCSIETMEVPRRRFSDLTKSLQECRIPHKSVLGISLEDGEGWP
Sequence of UniProt Q9NX01 (Q9NX01 whole entry, looked up): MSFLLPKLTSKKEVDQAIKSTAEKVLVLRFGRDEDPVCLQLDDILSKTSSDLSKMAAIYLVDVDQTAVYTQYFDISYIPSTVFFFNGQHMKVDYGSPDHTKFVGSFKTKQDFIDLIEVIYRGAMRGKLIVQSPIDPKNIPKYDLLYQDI
Sequence of UniProt Q96DX7 (Q96DX7 whole entry, looked up): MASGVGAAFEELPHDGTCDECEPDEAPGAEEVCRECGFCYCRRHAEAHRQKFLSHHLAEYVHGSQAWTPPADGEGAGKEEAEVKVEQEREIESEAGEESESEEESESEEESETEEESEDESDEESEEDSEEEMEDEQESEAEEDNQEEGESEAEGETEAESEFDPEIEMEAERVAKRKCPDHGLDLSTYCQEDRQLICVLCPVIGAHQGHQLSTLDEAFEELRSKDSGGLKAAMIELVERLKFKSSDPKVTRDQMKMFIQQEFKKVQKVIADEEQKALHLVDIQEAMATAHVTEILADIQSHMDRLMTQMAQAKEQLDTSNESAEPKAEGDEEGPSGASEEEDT
Sequence of UniProt Q7Z7E8 (Q7Z7E8 whole entry, looked up): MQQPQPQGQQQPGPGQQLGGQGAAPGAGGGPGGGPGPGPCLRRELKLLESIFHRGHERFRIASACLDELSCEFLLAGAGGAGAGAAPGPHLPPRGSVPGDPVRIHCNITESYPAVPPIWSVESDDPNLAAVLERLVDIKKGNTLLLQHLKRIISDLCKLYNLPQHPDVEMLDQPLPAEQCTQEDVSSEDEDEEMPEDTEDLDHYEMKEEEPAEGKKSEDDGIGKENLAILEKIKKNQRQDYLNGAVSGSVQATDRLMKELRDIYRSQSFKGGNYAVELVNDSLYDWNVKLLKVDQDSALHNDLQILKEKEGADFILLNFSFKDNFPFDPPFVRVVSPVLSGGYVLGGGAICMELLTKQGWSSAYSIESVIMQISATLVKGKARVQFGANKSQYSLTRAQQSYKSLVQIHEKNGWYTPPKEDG
Sequence of UniProt Q16763 (Q16763 whole entry, looked up): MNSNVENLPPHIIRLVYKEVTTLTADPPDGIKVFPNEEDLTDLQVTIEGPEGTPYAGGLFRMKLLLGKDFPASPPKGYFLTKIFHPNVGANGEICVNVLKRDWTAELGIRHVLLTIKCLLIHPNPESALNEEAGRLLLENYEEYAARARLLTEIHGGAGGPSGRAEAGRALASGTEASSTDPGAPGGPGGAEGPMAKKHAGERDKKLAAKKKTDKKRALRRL

log2 fold change, inactive:
TRIM44 (UniProt Q96DX7) -0.083
TRIM23 (UniProt P36406) -0.026
VPS28 (UniProt Q9UK41) -0.012
UBE2D1 (UniProt P51668) 0.011
TMEM268 isoform 3 (UniProt Q5VZI3) -0.117
WASHC2A (UniProt Q641Q2) -0.056
TMEM179B (UniProt Q7Z7N9) -0.112
UBE4B isoform 4 (UniProt O95155) -0.014
TRAPPC6B (UniProt Q86SZ2) -0.058
TMEM9B (UniProt Q9NQ34) -0.121
TMEM8A (UniProt Q9HCN3) -0.056
UNC119B (UniProt A6NIH7) 0.005
TRIM4 (UniProt Q9C037) -0.049
UBIAD1 (UniProt Q9Y5Z9) 0.181
USP48 isoform 8 (UniProt Q86UV5) -0.157
TMEM164 (UniProt Q5U3C3) -0.268
UFM1 isoform 2 (UniProt P61960) -0.218
TUT4 (UniProt Q5TAX3) -0.063
UBAP2L (UniProt F8W726) -0.066
TMEM41A (UniProt Q96HV5) -0.059
TMEM184C (UniProt Q9NVA4) 0.022
XIAP (UniProt P98170) -0.106
TMEM106B (UniProt Q9NUM4) 0.046
TXNL4B (UniProt Q9NX01) 0.117
UBE2S (UniProt Q16763) -0.032
VKORC1 (UniProt Q9BQB6) 0.073
TMEM161A (UniProt Q9NX61) -0.098
VWA3B isoform 6 (UniProt Q502W6) -0.076
TTI1 (UniProt O43156) -0.099
UBE2Q1 (UniProt Q7Z7E8) -0.035
TRABD (UniProt Q9H4I3) -0.026
UBXN10 (UniProt Q96LJ8) 0.037
